Reference: PubChem BioAssay
Active and inactive are the calls of the source.

Columns and labels:
[1] = system: Plasmodium falciparum Sir2 (PF13_0152, Sir2A); assay: Plasmodium falciparum Sir2A binding compounds – biochemical, small-molecule microarray, 635 nm fluorescence, primary screen (AID 1098); settings: fluorescence 635 nm, higher = more signal;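 note: score merges spot fluorescence intensity with its signal-to-noise ratio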
[2] = probe aDKK1 binding to arrayed compounds – biochemical, biotinylated probe, 635/667 nm fluorescence, primary screen (AID 1099); settings: small-molecule microarray, higher = more signal;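 note: score merges 667nm spot fluorescence with signal to noise across triplicate slides; reference of the scale not given here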
[3] = probe aCHRDL2 binding to arrayed compounds – biochemical, biotinylated probe, 635/667 nm fluorescence, primary screen (AID 1100); settings: small-molecule microarray, higher = more signal
[4] = change in splice reporter luminescence, either direction, cell-based, HEK293, spliceosome inhibition project, primary screen (AID 1101); settings: HEK293 splicing luciferase reporter, 24 h, higher = more signal, called active from +8 up or from −8 down;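 note: HEK293 cells carrying a splicing-competent luciferase reporter gene; test concentration not given here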
[5] = biological target: Fibroblast growth factor 10 (Homo sapiens) (UniProt O15520); assay: compounds binding fibroblast growth factor 10 – biochemical, small-molecule microarray, 635 nm fluorescence, primary screen (AID 1102); settings: FGF10 binding, fluorescence 635 nm, higher = more signal
[6] = system: glycogen synthase kinase-3 (GSK3A per assay name; protocol says GSK3B); assay: compounds binding glycogen synthase kinase-3 – biochemical, small-molecule microarray, 635 nm fluorescence, GSK3A, primary screen (AID 1103); settings: fluorescence 635 nm, higher = more signal; note: the record names both GSK3A and GSK3B
[7] = biological target: Epidermal growth factor receptor (Homo sapiens) (UniProt P00533); assay: compounds binding epidermal growth factor receptor – biochemical, small-molecule microarray, 635 nm fluorescence, primary screen (AID 1104); settings: EGFR binding, higher = more signal;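 note: score merges 667 nm emission intensity with spot signal to noise over triplicate slides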
[8] = biological target: Follistatin-related protein 3 (Homo sapiens) (UniProt O95633); assay: compounds binding follistatin-related protein 3 – biochemical, small-molecule microarray, 635 nm fluorescence, primary screen (AID 1105); settings: FSTL3 binding, higher = more signal;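 note: score merges emission near 667 nm and signal to noise per printed spot across three slides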
[9] = biological target: Dickkopf-related protein 1 (Homo sapiens) (UniProt O94907); assay: small molecules binding DKK1 protein – biochemical, small-molecule microarray, 635 nm fluorescence scan, primary screen (AID 1106); settings: higher = more signal;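 note: score merges emission near 667 nm with signal to noise over three replicate slides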
[10] = system: Inhibin beta A chain (activin A); assay: small molecules binding activin A – biochemical, small-molecule microarray, 635 nm fluorescence scan, primary screen (AID 1107); settings: INHBA, higher = more signal;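 note: mouse activin A protein probed at 4.33 µg/mL on printed slides; score merges bound-protein fluorescence near 667 nm with spot signal-to-noise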

Chain of Fibroblast growth factor 10 (Homo sapiens) (O15520 whole entry, looked up): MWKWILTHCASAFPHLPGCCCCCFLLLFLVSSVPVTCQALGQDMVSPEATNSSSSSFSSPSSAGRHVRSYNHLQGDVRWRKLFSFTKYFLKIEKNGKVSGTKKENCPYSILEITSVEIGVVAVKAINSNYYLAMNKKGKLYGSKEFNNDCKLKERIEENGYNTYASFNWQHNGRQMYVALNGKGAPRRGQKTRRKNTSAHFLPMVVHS
Chain of Follistatin-related protein 3 (Homo sapiens) (O95633 whole entry, looked up): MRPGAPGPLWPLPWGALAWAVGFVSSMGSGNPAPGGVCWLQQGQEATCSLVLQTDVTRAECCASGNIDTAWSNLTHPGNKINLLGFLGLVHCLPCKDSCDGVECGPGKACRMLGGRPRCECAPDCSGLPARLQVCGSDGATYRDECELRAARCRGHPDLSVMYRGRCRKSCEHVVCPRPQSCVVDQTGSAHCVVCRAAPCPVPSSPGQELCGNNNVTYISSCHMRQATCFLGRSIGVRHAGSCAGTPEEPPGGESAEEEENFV
Chain of Epidermal growth factor receptor (Homo sapiens) (P00533 whole entry, looked up): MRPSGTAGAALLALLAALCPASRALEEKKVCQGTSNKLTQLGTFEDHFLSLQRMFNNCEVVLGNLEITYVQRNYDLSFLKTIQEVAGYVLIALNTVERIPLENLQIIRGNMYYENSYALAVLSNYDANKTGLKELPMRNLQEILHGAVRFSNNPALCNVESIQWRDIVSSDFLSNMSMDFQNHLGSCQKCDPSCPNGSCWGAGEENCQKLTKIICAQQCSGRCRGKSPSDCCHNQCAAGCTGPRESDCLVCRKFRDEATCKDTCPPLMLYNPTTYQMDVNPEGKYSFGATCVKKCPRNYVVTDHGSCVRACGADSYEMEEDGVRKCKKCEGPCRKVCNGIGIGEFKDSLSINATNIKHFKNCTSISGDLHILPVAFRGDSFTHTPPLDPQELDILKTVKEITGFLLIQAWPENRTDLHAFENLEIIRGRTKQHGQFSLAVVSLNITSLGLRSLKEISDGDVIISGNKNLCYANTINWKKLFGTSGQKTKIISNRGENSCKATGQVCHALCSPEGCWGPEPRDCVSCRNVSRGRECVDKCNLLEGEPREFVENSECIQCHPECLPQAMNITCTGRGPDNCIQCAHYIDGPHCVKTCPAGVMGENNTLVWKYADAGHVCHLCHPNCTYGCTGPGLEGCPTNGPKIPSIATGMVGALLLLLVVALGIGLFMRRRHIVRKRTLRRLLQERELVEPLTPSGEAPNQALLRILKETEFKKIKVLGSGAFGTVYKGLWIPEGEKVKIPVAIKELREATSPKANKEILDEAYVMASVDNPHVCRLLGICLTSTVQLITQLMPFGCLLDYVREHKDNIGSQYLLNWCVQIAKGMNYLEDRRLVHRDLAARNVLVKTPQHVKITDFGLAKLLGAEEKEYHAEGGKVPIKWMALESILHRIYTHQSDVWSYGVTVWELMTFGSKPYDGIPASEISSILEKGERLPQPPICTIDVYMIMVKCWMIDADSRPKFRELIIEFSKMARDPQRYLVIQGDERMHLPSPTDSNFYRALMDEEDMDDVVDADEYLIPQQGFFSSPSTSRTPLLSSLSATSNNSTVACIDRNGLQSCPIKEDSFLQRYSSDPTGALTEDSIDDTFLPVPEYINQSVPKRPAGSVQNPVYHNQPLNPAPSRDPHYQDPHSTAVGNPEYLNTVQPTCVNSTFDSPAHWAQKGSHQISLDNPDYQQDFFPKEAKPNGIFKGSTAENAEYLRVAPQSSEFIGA
Chain of Dickkopf-related protein 1 (Homo sapiens) (O94907 whole entry, looked up): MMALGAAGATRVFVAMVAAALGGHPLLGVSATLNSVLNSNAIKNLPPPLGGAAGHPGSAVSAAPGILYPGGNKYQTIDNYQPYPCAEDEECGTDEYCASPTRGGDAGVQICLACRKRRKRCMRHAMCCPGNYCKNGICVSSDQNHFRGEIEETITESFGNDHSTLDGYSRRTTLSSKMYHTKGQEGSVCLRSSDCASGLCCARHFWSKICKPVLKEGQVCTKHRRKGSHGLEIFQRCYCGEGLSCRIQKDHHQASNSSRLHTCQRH

| Structure (SMILES) | composite z-score [1] | composite z-score [2] | composite z-score [3] | z-score [4] | composite z-score [5] | composite z-score [6] | composite z-score [7] | composite z-score [8] | composite z-score [9] | composite z-score [10] |
| --- | --- | --- | --- | --- | --- | --- | --- | --- | --- | --- |
| COc1ccc(NN2C(C(O)c3ccc(OC)cc3)C=CC3C(=O)N(C4CCCCC4)C(=O)C32)cc1 (stereo not given) | 0.797 | 0.702 | 0.501 | -0.316 (inactive) | 0.608 | 1.14 | 0.556 | 1.04 | -0.101 | 1.2 |
| CC(C)[C@@H](C(=O)O)n1cc(-c2ccccc2)nn1 | 0.377 | 0.824 | 0.69 | 0.317 (inactive) | 0.737 | 1.27 | 0.262 | 0.256 | 0.0435 | 0.48 |
| CC(C)C[C@@H]1NC(=O)[C@H]2C[C@@H](C(=O)NCCCCCCNC(=O)CS)[C@@H](c3ccc(O)cc3)N2C1=O | 1.47 | -0.0603 | -0.121 | -0.0594 (inactive) | 1.13 | 1.25 | 1.08 | 1.03 | 0.868 | -1.17 |
| CO[C@H]1O[C@H](CO)[C@@H](OC(=O)Nc2ccc(C(F)(F)F)cc2)[C@H](OC(=O)Nc2ccccc2-c2ccccc2)[C@H]1OC(=O)Nc1ccccc1-c1ccccc1 | 1.29 | 0.13 | 0.411 | -1.03 (inactive) | 1.52 | 1.35 | 0.223 | 1.15 | 0.162 | 0.436 |
| CC(C)C(=C=CC[C@@H](O)c1ccccc1OCCO)C[C@@H](O)c1cc(Cl)cc(Cl)c1O | 0.665 | -0.102 | -0.555 | -1.59 (inactive) | 1.46 | 1.13 | 0.472 | 1.16 | 0.741 | 0.169 |
| Cc1ccc(S[C@]2(C(=O)NC3CC3)CC(=O)N(Cc3cc(C(F)(F)F)cc(C(F)(F)F)c3)[C@@H]2c2ccc(CO)cc2I)cc1 | 1.8 | 0.679 | -0.525 | 0.0986 (inactive) | 0.126 | 0.322 | -0.141 | 0.484 | -0.0211 | 1.15 |
| CN(C)CCCC[C@@H]1NC(=O)[C@H]2C[C@@H](C(=O)O)[C@@H](c3cccc(OCCO)c3)N2C1=O | 1.67 | 0.696 | 0.555 | -0.348 (inactive) | 0.702 | 1.14 | 0.258 | 0.666 | 0.969 | 0.658 |
| CC1(C)OC[C@@]23C=C(Br)[C@@H](C[C@H]12)[C@@]1(CO1)C3=O | 0.0908 | -0.123 | -0.567 | 0.0884 (inactive) | 0.447 | 0.691 | 0.376 | 0.564 | 0.356 | 0.174 |
| Cc1ccc(F)cc1S(=O)(=O)N[C@@H]1CCN(Cc2ccc3[nH]ccc3c2)C1 | 0.114 | -0.177 | -0.124 | 0.309 (inactive) | 0.482 | 0.139 | 0.651 | 1.08 | 0.574 | 0.689 |
| C=CCN1C(=O)[C@]2(O[C@H](CCO)[C@@H]([Si](C)(C)c3ccc(OC)cc3)[C@@H]2C)c2ccccc21 | 0.504 | -0.141 | 0.837 | -3.11 (inactive) | -0.876 | -0.73 | -0.66 | -0.608 | -1.27 | 0.456 |
| C=CCC(OC(C)=O)[C@@H]1[C@@H](N(Cc2ccc(-c3cccc(C(F)(F)F)c3)o2)C(=O)c2cccc3ccccc23)c2cc(OCCCO)ccc2N1C(=O)c1ccc2ccccc2n1 (stereo not given in full) | 0.765 | -0.262 | 0.52 | -1.29 (inactive) | 0.0448 | -0.684 | -0.117 | 0.113 | 0.144 | 1.47 |
| O=C1OCCC/C=C\[C@H]2OC34C=CCN(Cc5ccccc5)C(=O)[C@H]3N(CCCCCO)C(=O)[C@@H]4C12 (stereo not given in full) | 1.21 | -0.312 | 0.312 | -0.0325 (inactive) | -0.744 | -0.823 | -1.1 | -0.808 | -0.663 | 0.933 |
| [N-]=[N+]=NCc1ccccc1C[C@]1(C(=O)N2CCCCC2)N=C(c2ccc(OCCCO)cc2)O[C@H]1c1ccccc1 | 0.92 | 0.484 | 0.769 | -0.44 (inactive) | 0.567 | 0.568 | -0.761 | -0.278 | -0.64 | 0.55 |
| CC#CCO[Si](C#CCCCCCC)(C(C)C)C(C)C | 1.5 | -0.32 | 1.21 | 0.176 (inactive) | -2.46 | -0.719 | -2.07 | -2.09 | -3.48 | -2.74 |
| C=CCC(OC(C)=O)[C@@H]1[C@@H](N(Cc2cc3ccccc3o2)C(=O)Cc2ccc(OC)cc2)c2cc(OCCCO)ccc2N1C(=O)Cc1ccc2ccccc2c1 (stereo not given in full) | -0.542 | -0.217 | 0.689 | -0.475 (inactive) | -0.448 | -1.52 | -0.227 | -0.471 | -0.62 | 0.806 |
| COCCn1c(C(=O)N2CCCC2)cc2c1C[C@H]1CN(C(=O)c3ccccc3)[C@@](Cc3ccccc3)(C(=O)OC)[C@@H]21 | 1.06 | 0.592 | 0.268 | -1.09 (inactive) | 1.15 | 1.26 | -0.273 | 0.166 | 0.257 | 0.693 |
| COCCOC(=O)N1C(=O)[C@@]2(c3cc(C#CC4(O)CCCCCC4)ccc31)[C@H](C(=O)N1CCc3cc(OC)c(OC)cc3C1)[C@H]1C(=O)O[C@H](c3ccccc3)[C@H](c3ccccc3)N1[C@@H]2c1ccc(O)cc1 | 0.974 | 0.142 | 0.248 | 0.543 (inactive) | 1.02 | 1.32 | 0.648 | 1.02 | 0.639 | 0.122 |
| CCN(CC)c1ccc(N2CC=CC34O[C@@H]5C=CCOC(=O)[C@@H]5[C@H]3C(=O)N(CCO)[C@@H]4C2=O)cc1 (stereo not given in full) | 1.47 | -0.0117 | 0.54 | 0.0206 (inactive) | -0.938 | -0.562 | -1.66 | -0.952 | -1.51 | -0.292 |
| COc1cccc(OC)c1C(=O)O[C@H]1[C@@H]2OC(=O)[C@H](Cc3cccc(Br)c3)C/C=C/C[C@@H](Cc3cccc(Br)c3)C(=O)O[C@H]2[C@@H](OC)O[C@@H]1CO | -0.178 | 0.281 | 0.325 | 0.0705 (inactive) | 0.927 | 0.277 | -0.0525 | 0.735 | 0.298 | 0.42 |
| CN(C)CCCC[C@@H]1NC(=O)[C@@H]2C[C@H](C(=O)NCCCCCCNC(=O)CS)[C@H](c3cccc(OCCO)c3)N2C1=O | 1.59 | 0.0307 | 0.358 | -0.162 (inactive) | 0.419 | 0.842 | -0.247 | -0.0613 | 0.735 | -0.0529 |
| O=C1OCCC=C[C@H]2OC34C=CCN(c5ccc(Cl)cc5)C(=O)[C@H]3N(CCO)C(=O)[C@@H]4C12 (stereo not given in full) | -0.358 | -0.208 | 0.266 | -0.343 (inactive) | -0.45 | -0.695 | -0.723 | -0.683 | -0.568 | -1.16 |
| O=C1c2ccccc2[C@@]2(Cc3ccccc3N(Cc3ccccc3)C2=O)[C@H](c2ccc(CO)cc2)N1Cc1ccccc1 | 1.45 | 0.617 | 0.819 | 1.18 (inactive) | -0.74 | -1.37 | -0.949 | -0.604 | -0.868 | 0.58 |
